Screening results from PubChem BioAssay.
Cruzain inh Det = cruzain (T. cruzi) inhibition with detergent. P25779. purified cruzain, Z-FR-AMC fluorescence, 0.01% Triton. Potency, µM, inactives show max response, negative = inhibition, actives largely listed as inhibitors. 0.43% of 200,000 active. AID 1478;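 further: plate controls were neutral wells for no effect and buffer without enzyme for full effect; nearly all actives have a fitted effect of over 40% in size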
Target sequence (P25779 123-467 limits assumed): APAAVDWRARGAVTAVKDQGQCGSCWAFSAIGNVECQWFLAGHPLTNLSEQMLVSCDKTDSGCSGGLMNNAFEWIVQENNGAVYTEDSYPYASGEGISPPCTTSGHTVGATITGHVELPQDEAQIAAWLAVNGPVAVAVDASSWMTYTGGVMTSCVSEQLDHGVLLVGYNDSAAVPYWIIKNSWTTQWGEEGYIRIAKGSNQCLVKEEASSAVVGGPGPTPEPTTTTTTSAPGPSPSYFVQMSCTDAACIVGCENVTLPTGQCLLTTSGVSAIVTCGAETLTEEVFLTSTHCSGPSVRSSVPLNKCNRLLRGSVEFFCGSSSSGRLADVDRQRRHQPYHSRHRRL
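Compounds were screened in titration against cruzain (1.5 nM) with 0.01% Triton X-100 to counter colloidal aggregation. Activity was the AMC fluorescence increase over 60 s after adding 2 uM Z-FR-AMC at pH 5.5.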
Cruzain noTriton = blocks cruzain activity in detergent-free assay | Potency, µM, inactives show max response, negative = inhibition, most hits filed as inhibitors | P25779 | purified cruzain, Z-FR-AMC fluorescence, no detergent | 2.3% of 200,000 active | AID 1476;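 further: plate controls were enzyme without inhibitor for no effect and buffer without enzyme for full effect; nearly all actives have a fitted effect of over 40% in size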
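Detergent-free condition (0.00005% Triton X-100) in acetate buffer pH 5.5 with DTT. 1.5 nM enzyme and compound were pre-mixed 15 min, then 2 uM Z-FR-AMC substrate added; reaction progress from fluorescence change between first and third reads (60 s).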
Starred values were filed as active, the others as inactive. Rows were chosen to be rich in hits. Some 2.6% of all compounds tested hit in one or more screens of this group. The call rests on the fitted dose curve; in most records, active means well fitted curve in the direction sought with a large enough effect; inconclusive means small, poorly fitted or top-dose-only effect, or another doubt; inactive means no such curve, though single readings can be large; an effect the other way counts as inactive or inconclusive. Potency means the concentration at half of the fitted maximal effect.

For N#Cc1cc(-c2ccc(Cl)cc2)cn(Cc2c(Cl)cccc2Cl)c1=O the results were Cruzain inh Det 0% and Cruzain noTriton -23%.
COc1cccc(CSc2nc3sc(C)c(C)c3c(=O)n2Cc2ccco2)c1 was read as Cruzain inh Det -3% and Cruzain noTriton 25µM*.
For COc1ccc(C2C(C#N)=C(N)N(c3ccccc3)C3=C2C(=O)CCC3)cc1Cn1cc([N+](=O)[O-])cn1 (stereo not given) the results were Cruzain inh Det -1% and Cruzain noTriton 20µM*.
O=C(NCc1ccc(F)cc1)c1cnc(N2CCOCC2)c2ccccc12 was read as Cruzain inh Det -1% and Cruzain noTriton 7%.
CC1(C)N=C(N)N=C(N)N1c1cccc(CSc2ccccc2)c1 was read as Cruzain inh Det -2% and Cruzain noTriton -7%.
Screening COC(=O)CC(=O)CSc1nc2cc(C(=O)NC(C)C)ccc2c(=O)n1CCc1ccccc1 returned Cruzain inh Det -4% and Cruzain noTriton inconclusive.
`Cc1ccc(CO/N=C\Cc2snc(Sc3ncc(C(F)(F)F)cc3Cl)c2C#N)cc1` gave Cruzain inh Det -8% and Cruzain noTriton 4µM*.
For NC(=Nc1ccccc1)NC(=O)c1nc(Cl)c(N)nc1N the results were Cruzain inh Det -12% and Cruzain noTriton inconclusive.
Screening Cc1cc(=O)oc2cc(NC(=O)c3cc4ccccc4o3)ccc12 returned Cruzain inh Det 2% and Cruzain noTriton 10µM*.
COc1cccc(N2CC(NC(=O)c3ccc(S(=O)(=O)N4CCCCC4)cc3)CC2=O)c1 (stereo not given) was read as Cruzain inh Det -2% and Cruzain noTriton 9%.
`Cc1ccc(NC(=O)Cc2ccc(-n3c(C)nc4cccnc43)cc2)c(Cl)c1` gave Cruzain inh Det 8.9µM* and Cruzain noTriton -2%.
For Cc1ccc(-n2nc(C)c(C(=O)NCCCN3CCN(c4cccc(Cl)c4)CC3)c2-n2cccc2)cc1 the results were Cruzain inh Det -7% and Cruzain noTriton 14%.
Screening CCOc1ccc2c(ccc(/C=C\c3cc(C)c4cccnc4c3O)[n+]2C)c1 returned Cruzain inh Det 3.2µM* and Cruzain noTriton 0%.
Screening COc1ccc(OC)c(NC(=O)c2cc(-c3cc(Cl)ccc3O)n[nH]2)c1 returned Cruzain inh Det 0% and Cruzain noTriton inconclusive.
`COc1ccc(-c2nc3cncnc3n(-c3ccccc3)c2=O)cc1` gave Cruzain inh Det 5% and Cruzain noTriton -14%.
`CC1CCN(CC(=O)Nc2sc3c(c2C#N)CCC3)CC1` gave Cruzain inh Det -8% and Cruzain noTriton 9%.
`CC(=O)c1ccc2c(c1)C1C(Cl)C(Sc3ccccc3[N+](=O)[O-])CC1C(c1ccccc1[N+](=O)[O-])N2` (stereo not given) gave Cruzain inh Det -11% and Cruzain noTriton 3.2µM*.
`O=C(CSc1n[nH]c(-c2ccc(F)cc2)n1)N1CCN(c2ccc(F)cc2)CC1` gave Cruzain inh Det -3% and Cruzain noTriton 8%.
Cc1ccc(NC(=S)/N=C(\N)Nc2nc(C)c3ccccc3n2)cc1C was read as Cruzain inh Det -2% and Cruzain noTriton inconclusive.
COc1ccc(Nc2ncc(C(=O)N3CCN(Cc4ccccc4)CC3)c3ccccc23)cc1 was read as Cruzain inh Det 0% and Cruzain noTriton 0%.
Nc1nc(NCC2CCCO2)nc(Nc2ccc(F)cc2)c1[N+](=O)[O-] (stereo not given) was read as Cruzain inh Det -6% and Cruzain noTriton -13%.
COC(=O)c1ccccc1NC(=O)Cc1nc(-c2ccccc2)sc1-c1ccc(C)cc1 was read as Cruzain inh Det -4% and Cruzain noTriton 25µM*.
For CCOC(=O)c1cc(-c2ccccc2)sc1NC(=O)C(C)C the results were Cruzain inh Det -14% and Cruzain noTriton 4%.
`O=C(c1ccccc1)c1nn(-c2ccccc2)c(=O)cc1C(F)(F)F` gave Cruzain inh Det 1% and Cruzain noTriton -3%.
Screening COc1ccc(C2c3cccn3CCN2S(=O)(=O)c2ccc([N+](=O)[O-])cc2)cc1 (stereo not given) returned Cruzain inh Det -3% and Cruzain noTriton 25µM*.
For CCS(=O)(=O)N1Cc2ccccc2CC1C(=O)Nc1nnc(SCc2c(Cl)cccc2Cl)s1 (stereo not given) the results were Cruzain inh Det -1% and Cruzain noTriton 7.9µM*.
CCOC(=O)c1c(C)c(C(=O)NCc2ccc(Cl)cc2)c(C)n1C was read as Cruzain inh Det -1% and Cruzain noTriton -14%.
Cc1ccccc1NC(=O)CSc1nc(N)c(C#N)cc1C#N was read as Cruzain inh Det 5% and Cruzain noTriton -11%.
`COc1ccc(N/C=C\C(=O)c2ccc3c(c2)OCO3)cc1OC` gave Cruzain inh Det -7% and Cruzain noTriton 3%.
`CCc1ccc(-n2nc(C)c3c(C(=O)N4CCN(c5cccc(Cl)c5)CC4)cc(C)nc32)cc1` gave Cruzain inh Det 4% and Cruzain noTriton 10%.
For Cc1cc(C)cc(NC(=O)CCc2c(C)nc3c(c2C)c(=O)n(C)c(=O)n3C)c1 the results were Cruzain inh Det 4% and Cruzain noTriton 3%.
Screening CCCCC(=O)Nc1nc(C)c(-c2csc(Nc3cc(Cl)ccc3OC)n2)s1 returned Cruzain inh Det 1% and Cruzain noTriton 10µM*.
Cc1cccc(NC(=O)Nc2cccs2)c1C was read as Cruzain inh Det -8% and Cruzain noTriton -10%.
For O=S(=O)(c1cccc(Cl)c1)n1c(/C=C/c2ccccc2Cl)nc2ccccc21 the results were Cruzain inh Det -10% and Cruzain noTriton 7.9µM*.
`C/C=C\C[C@H](C)[C@H](O)[C@H]1C(=O)N[C@@H](CC)C(=O)N(C)CC(=O)N(C)[C@@H](CC(C)C)C(=O)N[C@@H](C(C)C)C(=O)N(C)[C@@H](CC(C)C)C(=O)N[C@@H](C)C(=O)N[C@@H](C)C(=O)N(C)[C@@H](CC(C)C)C(=O)N(C)[C@@H](CC(C)C)C(=O)N(C)[C@@H](C(C)C)C(=O)N1C` gave Cruzain inh Det -4%.
CCCCN1C(=O)CN(C2CCCCCC2)C(=O)C1c1ccc(OCC)c(OC)c1 (stereo not given) was read as Cruzain inh Det 0% and Cruzain noTriton 15%.
For Cc1ccc(SCc2cc(=O)[nH]c(/N=C(\N)Nc3ccccc3Sc3ccccc3)n2)cc1 the results were Cruzain inh Det 3% and Cruzain noTriton 13µM*.
Screening Cc1noc(C(=O)Nc2ccc3c(c2)OCO3)c1Cl returned Cruzain inh Det -6% and Cruzain noTriton -3%.
Screening COc1ccc(NC(=O)C2C3CCC4C(CCC32)C4(Cl)Cl)cc1 (stereo not given) returned Cruzain inh Det 3% and Cruzain noTriton 25µM*.
Screening COc1cc2c(cc1NC(=O)/C=C/c1cc(OC)c(OC)c(OC)c1)oc1ccccc12 returned Cruzain inh Det -5% and Cruzain noTriton inconclusive.
`Cc1ccccc1OCC(=O)Nc1ccc2nc(SCc3ccccc3)sc2c1` gave Cruzain inh Det -1% and Cruzain noTriton inconclusive.
Screening CCC(=O)NCC(=O)OCC(=O)c1ccccc1 returned Cruzain inh Det -2% and Cruzain noTriton 3%.
For C[C@H](O)CON1C(=O)c2ccccc2C1=O the results were Cruzain inh Det 2% and Cruzain noTriton -3%.
For N#Cc1c(NC(NC(=O)c2ccco2)C(=O)c2ccccc2)sc2c1CCCC2 (stereo not given) the results were Cruzain inh Det -4% and Cruzain noTriton 25µM*.
`COc1ccc(-c2nc(SCC(=O)NCc3nc4ccccc4n3C)n3[nH]c(=O)cc3n2)cc1` gave Cruzain inh Det 0% and Cruzain noTriton 2%.
`CCc1ccc(Nc2nc(-c3cc4cccc(OC)c4oc3=O)c(CC)s2)cc1` gave Cruzain inh Det -2% and Cruzain noTriton inconclusive.
Screening COc1ccc(/C=C/C(=O)Nc2cc(C)nn2-c2nc3ccccc3n2Cc2cccc([N+](=O)[O-])c2)cc1 returned Cruzain inh Det 0% and Cruzain noTriton 7.9µM*.
Screening CC(C)c1ccc(C(=O)Nc2ccc(N3CCOCC3)cc2)cc1 returned Cruzain inh Det -1% and Cruzain noTriton -4%.
